Data: PubChem BioAssay AID1159580 (chemical genetic matrix, 2015)
The campaign covered roughly 5,500 compounds. About 2,000 (36%) were called active. About 18% were inconclusive and are not listed. Cut-off read from the data, not from the text of the source: active = normalized growth mostly below about 0.91 (no sharp cut-off); inconclusive = no clear call, values can overlap the other calls; inactive = mostly above about 0.92. This is one part of the list.

Assay: chemical genetic growth profiling, strain panel (AID 1159580);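 note: tested at 20 µM; growth read once vehicle control cultures reached saturation at 30 °C; 1 = growth at the plate median or of vehicle wells; lower values mean less growth of the strain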
Conditions: growth OD

Measured: normalized growth

C[C@H](COc1ccccc1)N[C@H](C)[C@H](O)c1ccc(O)cc1
inactive: S. cerevisiae deletion strains, locus YJR043C, strain POL32, stronger effect = lower value 1.04 | S. cerevisiae deletion strains, locus YJR066W, strain TOR1, stronger effect = lower value 0.946 | S. cerevisiae deletion strains, locus YKL009W, strain mrt4, stronger effect = lower value 0.99 | S. cerevisiae deletion strains, locus YKL068W, stronger effect = lower value 0.989 | S. cerevisiae deletion strains, locus YKL085W, strain MDH1 (second series), stronger effect = lower value 0.977 | S. cerevisiae deletion strains, locus YKL085W, strain MDH1, stronger effect = lower value 0.977 | S. cerevisiae deletion strains, locus YKL160W, strain elf1, stronger effect = lower value 0.983 | S. cerevisiae deletion strains, locus YKL190W, strain CNB1, stronger effect = lower value 1 | S. cerevisiae deletion strains, locus YKR001C, strain vps1, stronger effect = lower value 1.01 | S. cerevisiae deletion strains, locus YKR026C, strain gcn3, stronger effect = lower value 0.993 | S. cerevisiae deletion strains, locus YKR091W, strain srl3, stronger effect = lower value 0.995 | S. cerevisiae deletion strains, locus YLL001W, strain dnm1, stronger effect = lower value 0.966 | S. cerevisiae deletion strains, locus YLL026W, stronger effect = lower value 1.01 | S. cerevisiae deletion strains, locus YLL041C, strain sdh2, stronger effect = lower value 0.993 | S. cerevisiae deletion strains, locus YLR027C, strain aat2, stronger effect = lower value 1.01 | S. cerevisiae deletion strains, locus YLR039C, strain RIC1, stronger effect = lower value 0.898 | S. cerevisiae deletion strains, locus YLR058C, strain SHM2, stronger effect = lower value 0.987 | S. cerevisiae deletion strains, locus YLR102C, strain apc9, stronger effect = lower value 0.99 | S. cerevisiae deletion strains, locus YLR113W, strain HOG1, stronger effect = lower value 0.962 | S. cerevisiae deletion strains, locus YLR221C, strain rsa3, stronger effect = lower value 0.974 | S. cerevisiae deletion strains, locus YLR258W, strain gsy2, stronger effect = lower value 0.997 | S. cerevisiae deletion strains, locus YLR262C, strain YPT6 (second series), stronger effect = lower value 0.929 | S. cerevisiae deletion strains, locus YLR262C, strain YPT6, stronger effect = lower value 1.04 | S. cerevisiae deletion strains, locus YLR268W, strain sec22, stronger effect = lower value 0.999 | S. cerevisiae deletion strains, locus YLR320W, strain mms22, stronger effect = lower value 0.97 | S. cerevisiae deletion strains, locus YLR330W, strain CHS5, stronger effect = lower value 0.988 | S. cerevisiae deletion strains, locus YLR342W, strain FKS1 (second series), stronger effect = lower value 1.01 | S. cerevisiae deletion strains, locus YLR342W, strain FKS1, stronger effect = lower value 0.997 | S. cerevisiae deletion strains, locus YLR357W, strain rsc2, stronger effect = lower value 0.95 | S. cerevisiae deletion strains, locus YLR370C, strain arc18, stronger effect = lower value 0.994 | S. cerevisiae deletion strains, locus YLR371W, strain rom2, stronger effect = lower value 0.98 | S. cerevisiae deletion strains, locus YLR384C, strain iki3, stronger effect = lower value 1 | S. cerevisiae deletion strains, locus YLR418C, strain cdc73, stronger effect = lower value 1.01 | S. cerevisiae deletion strains, locus YML016C, strain PPZ1, stronger effect = lower value 0.986 | S. cerevisiae deletion strains, locus YML032C, strain rad52, stronger effect = lower value 0.999 | S. cerevisiae deletion strains, locus YML120C, strain ndi1, stronger effect = lower value 0.985 | S. cerevisiae deletion strains, locus YML124C, strain tub3, stronger effect = lower value 0.983 | S. cerevisiae deletion strains, locus YMR058W, strain fet3, stronger effect = lower value 0.988 | S. cerevisiae deletion strains, locus YMR078C, strain ctf18, stronger effect = lower value 0.985 | S. cerevisiae deletion strains, locus YMR125W, strain sto1, stronger effect = lower value 0.984 | S. cerevisiae deletion strains, locus YMR129W, stronger effect = lower value 0.99 | S. cerevisiae deletion strains, locus YMR205C, strain PFK2, stronger effect = lower value 0.974 | S. cerevisiae deletion strains, locus YMR223W, strain ubp8, stronger effect = lower value 0.96 | S. cerevisiae deletion strains, locus YMR231W, strain pep5, stronger effect = lower value 1 | S. cerevisiae deletion strains, locus YMR307W, strain GAS1, stronger effect = lower value 1.05 | S. cerevisiae deletion strains, locus YNL067W, strain RPL9B, stronger effect = lower value 1 | S. cerevisiae deletion strains, locus YNL071W, strain lat1, stronger effect = lower value 1.01 | S. cerevisiae deletion strains, locus YNL128W, strain TEP1, stronger effect = lower value 0.979 | S. cerevisiae deletion strains, locus YNL183C, strain NPR1, stronger effect = lower value 0.95 | S. cerevisiae deletion strains, locus YNL209W, strain ssb2, stronger effect = lower value 0.994 | S. cerevisiae deletion strains, locus YNL233W, strain BNI4, stronger effect = lower value 0.979 | S. cerevisiae deletion strains, locus YNL248C, strain rpa49, stronger effect = lower value 0.985 | S. cerevisiae deletion strains, locus YNL250W, strain rad50, stronger effect = lower value 0.977 | S. cerevisiae deletion strains, locus YNL271C, strain bni1, stronger effect = lower value 0.993 | S. cerevisiae deletion strains, locus YNL298W, strain CLA4, stronger effect = lower value 0.989 | S. cerevisiae deletion strains, locus YNL307C, strain MCK1, stronger effect = lower value 0.988 | S. cerevisiae deletion strains, locus YNL322C, strain KRE1 (second series), stronger effect = lower value 0.998 | S. cerevisiae deletion strains, locus YNR049C, strain mso1, stronger effect = lower value 0.991 | S. cerevisiae deletion strains, locus YNR052C, strain pop2, stronger effect = lower value 0.987 | S. cerevisiae deletion strains, locus YOL012C, strain htz1 1.14 | S. cerevisiae deletion strains, locus YOL147C, strain pex11, stronger effect = lower value 0.99 | S. cerevisiae deletion strains, locus YOR001W, strain rrp6, stronger effect = lower value 1.01 | S. cerevisiae deletion strains, locus YOR061W, strain CKA2, stronger effect = lower value 0.994 | S. cerevisiae deletion strains, locus YOR069W, strain VPS5, stronger effect = lower value 0.98 | S. cerevisiae deletion strains, locus YOR070C, strain gyp1, stronger effect = lower value 0.993 | S. cerevisiae deletion strains, locus YOR080W, strain dia2, stronger effect = lower value 1 | S. cerevisiae deletion strains, locus YOR083W, strain WHI5, stronger effect = lower value 0.987 | S. cerevisiae deletion strains, locus YOR106W, strain vam3, stronger effect = lower value 0.979 | S. cerevisiae deletion strains, locus YOR136W, strain idh2, stronger effect = lower value 0.999 | S. cerevisiae deletion strains, locus YOR144C, strain elg1, stronger effect = lower value 0.999 | S. cerevisiae deletion strains, locus YOR184W, strain ser1, stronger effect = lower value 1 | S. cerevisiae deletion strains, locus YOR231W, strain MKK1, stronger effect = lower value 0.948 | S. cerevisiae deletion strains, locus YOR265W, strain rbl2, stronger effect = lower value 1.01 | S. cerevisiae deletion strains, locus YOR270C, strain vph1, stronger effect = lower value 0.978 | S. cerevisiae deletion strains, locus YOR290C, strain snf2, stronger effect = lower value 0.938 | S. cerevisiae deletion strains, locus YOR316C, strain cot1, stronger effect = lower value 0.986 | S. cerevisiae deletion strains, locus YPL051W, strain arl3, stronger effect = lower value 0.982 | S. cerevisiae deletion strains, locus YPL055C, strain LGE1, stronger effect = lower value 0.965 | S. cerevisiae deletion strains, locus YPL078C, strain atp4, stronger effect = lower value 0.993 | S. cerevisiae deletion strains, locus YPL106C, strain sse1, stronger effect = lower value 0.948 | S. cerevisiae deletion strains, locus YPL240C, strain hsp82, stronger effect = lower value 1.01 | S. cerevisiae deletion strains, locus YPL256C, strain CLN2, stronger effect = lower value 0.926 | S. cerevisiae deletion strains, locus YPR119W, strain clb2, stronger effect = lower value 0.99 | S. cerevisiae deletion strains, locus YPR141C, strain kar3, stronger effect = lower value 0.975 | S. cerevisiae deletion strains, locus YPR163C, strain tif3, stronger effect = lower value 0.989 | S. cerevisiae deletion strains, locus YPR167C, strain met16, stronger effect = lower value 0.993 | S. cerevisiae deletion strains, strain wtn01, stronger effect = lower value 0.986 | S. cerevisiae strains, strain wild type, stronger effect = lower value 0.993
